Measurements taken from ChEMBL document CHEMBL1961873, “Compounds: GSK PKIS; Assays: Nanosyn kinase panel” (2012).

Target: Calcium/calmodulin-dependent protein kinase type 1D (Homo sapiens) (UniProt Q8IU85);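 further: reported figure is the mean percent inhibition of CAMK1D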
Conditions: at 1 µM

Calcium/calmodulin-dependent protein kinase type 1D (Homo sapiens), sequence (Q8IU85 whole entry, looked up): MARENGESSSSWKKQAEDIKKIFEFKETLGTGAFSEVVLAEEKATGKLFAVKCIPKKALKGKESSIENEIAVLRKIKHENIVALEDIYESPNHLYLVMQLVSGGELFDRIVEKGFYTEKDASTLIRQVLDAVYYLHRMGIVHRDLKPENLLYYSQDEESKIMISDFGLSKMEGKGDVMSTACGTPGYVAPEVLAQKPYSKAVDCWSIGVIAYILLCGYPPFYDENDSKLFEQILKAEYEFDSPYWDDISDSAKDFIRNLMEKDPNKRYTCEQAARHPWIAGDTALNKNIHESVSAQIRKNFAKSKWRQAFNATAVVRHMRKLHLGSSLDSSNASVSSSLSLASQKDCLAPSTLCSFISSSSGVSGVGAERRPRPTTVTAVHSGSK

Row | Compound | inhibition
1 | CCn1c(-c2nonc2N)nc2c(C#CC(C)(C)O)nc(O[C@@H](CN)c3ccccc3)cc21 | 29.4%
2 | Nc1nonc1-c1nc2cnccc2n1C1CCCCC1 | 1.22%
3 | CCn1c(-c2nonc2N)nc2c(C#CC(C)(C)O)ncc(OCC3CCNCC3)c21 | 0.97%
4 | NC(=O)c1sc(-n2cnc3cc(C(F)(F)F)ccc32)cc1OCc1ccccc1Br | 1.53%
5 | Cc1cc(-c2ccco2)cc(C)c1/C=C/c1cncc(-c2nn[nH]n2)c1 | -0.49%
6 | NS(=O)(=O)c1ccc(-c2ccc3c(NC(=O)C4CC4)n[nH]c3c2)cc1 | 0.84%
7 | COc1cc(C=NNc2ncnc3c2cnn3Cc2ccccc2)ccc1O | 0.78%
8 | COc1cccc(COc2cc(-n3cnc4ccccc43)sc2C(N)=O)c1 | 0.38%
9 | NS(=O)(=O)c1ccc(N/C=C2\C(=O)Nc3ccc4ncsc4c32)cc1 | 0.92%
10 | COc1cccc(-n2ncc3c(N/N=C/c4ccncc4)ncnc32)c1 | 2.43%
11 | CCn1c(-c2nonc2N)nc2c(C#CC(C)(C)O)ncc(OC[C@@H]3CCCN3)c21 | 0.84%
12 | Fc1ccc(-c2ncn(C3CCNCC3)c2-c2ccnc(Oc3ccccc3)n2)cc1 | 0.14%
13 | CCn1c(-c2nonc2N)nc2c(C#CCN)ncc(OCCCN)c21 | -0.05%

Target: Calcium/calmodulin-dependent protein kinase type II subunit alpha (Homo sapiens) (UniProt Q9UQM7)
Sequence (Q9UQM7 whole entry): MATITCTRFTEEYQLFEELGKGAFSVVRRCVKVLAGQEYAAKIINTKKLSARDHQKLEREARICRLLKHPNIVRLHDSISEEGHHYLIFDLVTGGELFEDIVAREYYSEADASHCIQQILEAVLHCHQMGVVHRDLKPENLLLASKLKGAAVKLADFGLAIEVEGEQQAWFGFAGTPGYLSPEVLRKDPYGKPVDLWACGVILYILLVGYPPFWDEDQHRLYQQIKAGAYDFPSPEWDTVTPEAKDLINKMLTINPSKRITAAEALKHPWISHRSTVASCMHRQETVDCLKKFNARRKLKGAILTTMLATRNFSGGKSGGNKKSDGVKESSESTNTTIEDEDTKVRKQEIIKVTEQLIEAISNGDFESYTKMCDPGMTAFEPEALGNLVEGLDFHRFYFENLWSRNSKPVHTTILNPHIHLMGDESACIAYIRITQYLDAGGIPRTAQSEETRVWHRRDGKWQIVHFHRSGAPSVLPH
Conditions: at 0.1 µM

Row | Compound | inhibition
14 | CCn1c(-c2nonc2N)nc2c(C#CC(C)(C)O)nc(O[C@@H](CN)c3ccccc3)cc21 | -1.19%
15 | Nc1nonc1-c1nc2cnccc2n1C1CCCCC1 | -2.67%
16 | CCn1c(-c2nonc2N)nc2c(C#CC(C)(C)O)ncc(OCC3CCNCC3)c21 | 3.5%
17 | NC(=O)c1sc(-n2cnc3cc(C(F)(F)F)ccc32)cc1OCc1ccccc1Br | 2.4%
18 | Cc1cc(-c2ccco2)cc(C)c1/C=C/c1cncc(-c2nn[nH]n2)c1 | 1.37%
19 | NS(=O)(=O)c1ccc(-c2ccc3c(NC(=O)C4CC4)n[nH]c3c2)cc1 | 3.17%
20 | COc1cc(C=NNc2ncnc3c2cnn3Cc2ccccc2)ccc1O | -5%
21 | COc1cc2c(cc1Nc1nc(Nc3ccsc3C(N)=O)c3cc[nH]c3n1)N(C(=O)CN(C)C)CCC2 | -4.48%
22 | COc1cccc(COc2cc(-n3cnc4ccccc43)sc2C(N)=O)c1 | 0.37%
23 | NS(=O)(=O)c1ccc(N/C=C2\C(=O)Nc3ccc4ncsc4c32)cc1 | 2.56%
24 | COc1cccc(-n2ncc3c(N/N=C/c4ccncc4)ncnc32)c1 | 4.53%
25 | CCn1c(-c2nonc2N)nc2c(C#CC(C)(C)O)ncc(OC[C@@H]3CCCN3)c21 | 1.28%
26 | Fc1ccc(-c2ncn(C3CCNCC3)c2-c2ccnc(Oc3ccccc3)n2)cc1 | -0.23%
27 | CCn1c(-c2nonc2N)nc2c(C#CCN)ncc(OCCCN)c21 | -2.48%

Target: Calcium/calmodulin-dependent protein kinase type II subunit alpha (Homo sapiens) (UniProt Q9UQM7)
Conditions: at 1 µM

Row | Compound | inhibition
28 | CCn1c(-c2nonc2N)nc2c(C#CC(C)(C)O)nc(O[C@@H](CN)c3ccccc3)cc21 | 1.68%
29 | Nc1nonc1-c1nc2cnccc2n1C1CCCCC1 | 0.68%
30 | CCn1c(-c2nonc2N)nc2c(C#CC(C)(C)O)ncc(OCC3CCNCC3)c21 | 2.25%
31 | NC(=O)c1sc(-n2cnc3cc(C(F)(F)F)ccc32)cc1OCc1ccccc1Br | -0.17%
32 | Cc1cc(-c2ccco2)cc(C)c1/C=C/c1cncc(-c2nn[nH]n2)c1 | -0.97%
33 | NS(=O)(=O)c1ccc(-c2ccc3c(NC(=O)C4CC4)n[nH]c3c2)cc1 | 3.21%
34 | COc1cc(C=NNc2ncnc3c2cnn3Cc2ccccc2)ccc1O | -4.25%
35 | COc1cc2c(cc1Nc1nc(Nc3ccsc3C(N)=O)c3cc[nH]c3n1)N(C(=O)CN(C)C)CCC2 | -4.91%
36 | COc1cccc(COc2cc(-n3cnc4ccccc43)sc2C(N)=O)c1 | -0.42%
37 | NS(=O)(=O)c1ccc(N/C=C2\C(=O)Nc3ccc4ncsc4c32)cc1 | 3.49%
38 | COc1cccc(-n2ncc3c(N/N=C/c4ccncc4)ncnc32)c1 | 6.87%
39 | CCn1c(-c2nonc2N)nc2c(C#CC(C)(C)O)ncc(OC[C@@H]3CCCN3)c21 | -2.05%
40 | Fc1ccc(-c2ncn(C3CCNCC3)c2-c2ccnc(Oc3ccccc3)n2)cc1 | -2.16%
41 | CCn1c(-c2nonc2N)nc2c(C#CCN)ncc(OCCCN)c21 | -1.33%

Target: Calcium/calmodulin-dependent protein kinase type II subunit delta (Homo sapiens) (UniProt Q13557);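 further: percent inhibition values are means, taken from the GSK PKIS kinase profiling set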
Sequence (Q13557 whole entry): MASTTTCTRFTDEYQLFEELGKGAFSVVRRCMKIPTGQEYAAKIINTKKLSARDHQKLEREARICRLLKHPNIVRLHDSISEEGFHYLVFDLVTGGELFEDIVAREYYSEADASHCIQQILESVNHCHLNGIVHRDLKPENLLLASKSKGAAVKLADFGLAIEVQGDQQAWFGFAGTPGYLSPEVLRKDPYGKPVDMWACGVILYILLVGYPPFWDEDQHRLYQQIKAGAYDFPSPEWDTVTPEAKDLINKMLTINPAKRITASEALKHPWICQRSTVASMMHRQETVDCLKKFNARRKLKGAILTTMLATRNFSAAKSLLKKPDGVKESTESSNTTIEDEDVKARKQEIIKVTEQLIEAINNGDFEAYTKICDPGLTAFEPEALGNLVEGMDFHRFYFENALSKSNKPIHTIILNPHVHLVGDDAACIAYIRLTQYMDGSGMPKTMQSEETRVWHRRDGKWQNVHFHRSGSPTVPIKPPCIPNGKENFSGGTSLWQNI
Conditions: at 0.1 µM

Row | Compound | inhibition
42 | CCn1c(-c2nonc2N)nc2c(C#CC(C)(C)O)nc(O[C@@H](CN)c3ccccc3)cc21 | -0.76%
43 | Nc1nonc1-c1nc2cnccc2n1C1CCCCC1 | -1.42%
44 | CCn1c(-c2nonc2N)nc2c(C#CC(C)(C)O)ncc(OCC3CCNCC3)c21 | 2.49%
45 | NC(=O)c1sc(-n2cnc3cc(C(F)(F)F)ccc32)cc1OCc1ccccc1Br | 2.18%
46 | Cc1cc(-c2ccco2)cc(C)c1/C=C/c1cncc(-c2nn[nH]n2)c1 | -0.09%
47 | NS(=O)(=O)c1ccc(-c2ccc3c(NC(=O)C4CC4)n[nH]c3c2)cc1 | 2.57%
48 | COc1cc(C=NNc2ncnc3c2cnn3Cc2ccccc2)ccc1O | -4.62%
49 | COc1cc2c(cc1Nc1nc(Nc3ccsc3C(N)=O)c3cc[nH]c3n1)N(C(=O)CN(C)C)CCC2 | 3.02%
50 | COc1cccc(COc2cc(-n3cnc4ccccc43)sc2C(N)=O)c1 | 0.07%
51 | NS(=O)(=O)c1ccc(N/C=C2\C(=O)Nc3ccc4ncsc4c32)cc1 | 4.43%
52 | COc1cccc(-n2ncc3c(N/N=C/c4ccncc4)ncnc32)c1 | 4.21%
53 | CCn1c(-c2nonc2N)nc2c(C#CC(C)(C)O)ncc(OC[C@@H]3CCCN3)c21 | 0.64%
54 | Fc1ccc(-c2ncn(C3CCNCC3)c2-c2ccnc(Oc3ccccc3)n2)cc1 | 1.37%
55 | CCn1c(-c2nonc2N)nc2c(C#CCN)ncc(OCCCN)c21 | -4.81%
